# Data published in PubChem BioAssay (Tox21).
# Values joined by “and” are separate entries in the source; they are usually repeats but may differ in a detail not shown here. Equal values may be shown once. Records with an inconclusive call do not appear. Where a call stands in place of a potency, no number is given. More than one record can exist for a structure, and the calls need not agree. Active and inactive are the calls of the source. Unless noted, calls come from the whole dose curve; as a rule, active = well fitted curve in the direction sought with a large enough effect in the repeat runs; inconclusive = weak or mixed curves; inactive = no such curve, though single readings can be large; an effect the other way counts as inactive or inconclusive.
# Experiments:
# [1] = A CellTox Green Cytotoxicity Assay to monitor cytotoxicity in HepG2 cells - 0 hour (AID 1224882); note: nearly all actives have a fitted effect of over 35% in size; note: potency is the fitted concentration of half-maximal effect
# Method in brief: (§1)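 Continuous culture of HepG2 cells with a membrane-impermeant DNA dye; rising fluorescence marks dead cells. Compound exposure lasted up to 40 h at 37 C, with reads every 8 h from 0 h.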
# [2] = A CellTox Green Cytotoxicity Assay to monitor cytotoxicity in HepG2 cells - 32 hour (AID 1224883); note: nearly all actives have a fitted effect of over 50% in size; note: potency is the fitted concentration of half-maximal effect
# Method in brief: as §1
# [3] = A CellTox Green Cytotoxicity Assay to monitor cytotoxicity in HEK293 cells - 8 hour (AID 1224884); note: nearly all actives have a fitted effect of over 35% in size; note: potency is the fitted concentration of half-maximal effect
# Method in brief: (§2)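 Each value comes from one timepoint of a single continuous run in which HEK293 cells with CellTox Green were exposed to compound for up to 40 h at 37 C, dye fluorescence rising with cell death.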
# [4] = qHTS RealTime-Glo MT Cell Viability Assay in HepG2 cells - 16 hour (AID 1224885); note: nearly all actives have a fitted effect of over 50% in size
# Method in brief: (§3)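 Viability was tracked continuously by NanoLuc luminescence from prosubstrate reduced by living HepG2 cells, at successive time points over 40 h of compound exposure. Cells with reagent were preincubated 5 h at 37 °C before compound addition.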
# [5] = qHTS RealTime-Glo MT Cell Viability Assay in HEK293 cells - 24 hour (AID 1224886); note: nearly all actives have a fitted effect of over 50% in size; note: potency is the fitted concentration of half-maximal effect
# Method in brief: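 Viability tracked continuously by luminescence as live cells reduce a prosubstrate for NanoLuc; HEK293 cells preincubated 5 h, compound-treated at 37 C, and read at 0, 8, 16, 24, 32 and 40 h.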
# [6] = qHTS RealTime-Glo MT Cell Viability Assay in HEK293 cells - 8 hour (AID 1224887); note: nearly all actives have a fitted effect of over 50% in size; note: potency is the fitted concentration of half-maximal effect
# Method in brief: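 qHTS format; HEK293 cells with NanoLuc/prosubstrate reagent, 37 C/5% CO2 for 5 h pre-dosing; compounds 23 nL in DMSO; luminescence at each time point reflects viable cells.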
# [7] = A CellTox Green Cytotoxicity Assay to monitor cytotoxicity in HEK293 cells - 16 hour (AID 1224888); note: nearly all actives have a fitted effect of over 35% in size; note: potency is the fitted concentration of half-maximal effect
# Method in brief: as §2
# [8] = qHTS RealTime-Glo MT Cell Viability Assay in HepG2 cells - 0 hour (AID 1224889); note: nearly all actives have a fitted effect of over 50% in size
# Method in brief: as §3
# [9] = A CellTox Green Cytotoxicity Assay to monitor cytotoxicity in HepG2 cells - 8 hour (AID 1224890); note: nearly all actives have a fitted effect of over 45% in size; note: potency is the fitted concentration of half-maximal effect
# Method in brief: as §1
# [10] = qHTS assay to identify small molecule antagonists of the estrogen receptor alpha (ER-alpha) signaling pathway using the BG1 cell line in the presence of 0.1 nM 17-beta-estradiol - cell viability counter screen (AID 1259241); note: nearly all actives have a fitted effect of over 40% in size
# Method in brief: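 VM7Luc4E2 cells (endogenous ER-alpha, 4×ERE-luciferase), hormone-starved 5 days in charcoal-stripped FBS, were treated with compounds plus 0.1 nM 17beta-estradiol for 22 hr at 37C; viability read in same wells as CellTiter-Fluor live-cell protease fluorescence.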
# [11] = qHTS assay to identify small molecule antagonists of the androgen receptor (AR) signaling pathway using the MDA cell line in the presence of 0.5 nM R1881 - cell viability counter screen (AID 1259242); note: nearly all actives have a fitted effect of over 45% in size
# Method in brief: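 Fluorescence from CellTiter-Fluor, which reports protease activity of live cells, was read 30 min after reagent addition to MDA-kb2 cells that had been incubated 16 hr with compound and 0.5 nM R1881.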
# [12] = molecular target: Androgen receptor (Homo sapiens) (UniProt P10275); assay: qHTS assay to identify small molecule antagonists of the androgen receptor (AR) signaling pathway using the MDA cell line in the presence of 0.5 nM R1881 (AID 1259243); note: nearly all actives have a fitted effect of over 50% in size
# Method in brief: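 Inhibition of R1881 (0.5 nM final) induced reporter signal was measured in human MDA-kb2 cells; note the MMTV promoter also responds to GR. Exposure lasted 16 hr at 37C.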
# [13] = molecular target: Estrogen receptor (Homo sapiens) (UniProt P03372); assay: qHTS assay to identify small molecule antagonists of the estrogen receptor alpha (ER-alpha) signaling pathway using the BG1 cell line in the presence of 0.1 nM 17-beta-estradiol (AID 1259244); note: nearly all actives have a fitted effect of over 50% in size; note: potency is the fitted concentration of half-maximal effect
# Method in brief: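 Quantitative high-throughput screen in VM7Luc4E2 cells: compound plus 0.1 nM E2 (final), 22 h, 37C, 5% CO2; ONE-Glo added, 30 min room temperature, luminescence measured.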
# [14] = qHTS assay to identify small molecule HDAC inhibitors (AID 1259364); note: top concentration of the series differs between compounds; nearly all actives have a fitted effect of over 45% in size
# Method in brief: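 Endogenous HDAC class I/II activity was measured in wild-type HCT-116 cells by HDAC-Glo luminescence after 2 h compound treatment.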
# [15] = qHTS assay to identify small molecule HDAC inhibitors - cell viability counter screen (AID 1259365)
# Method in brief: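 Wild-type HCT-116 cells were seeded at 1,500 per well, incubated overnight at 37 C, then exposed to compounds in DMSO for 2hr. Viability was read by CellTiter-Glo luminescence after 30min at room temperature.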
# [16] = qHTS assay to identify small molecule agonists of the sonic hedgehog signaling (Shh) pathway - cell viability counter screen (AID 1259366); note: nearly all actives have a fitted effect of over 50% in size; note: potency is the fitted concentration of half-maximal effect
# Method in brief: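 NIH/3T3-derived 3T3 Gli1-Luc cells (stable Gli1-responsive firefly luciferase reporter) were seeded, rested 4 hr at 37 C/5% CO2, then exposed to compounds in DMSO for 24 hr; viability was read by CellTiter-Fluor fluorescence in the same wells.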
# [17] = qHTS assay to identify small molecule agonists of the sonic hedgehog signaling (Shh) pathway (AID 1259368; calls by dose curve; note: series mostly up to about 92 µM; nearly all actives have a fitted effect of over 15% in size)
# Method in brief: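 Luminescent signal was taken as a measure of Gli1-controlled luciferase expression in stably transfected NIH/3T3-derived cells that had been treated for 24 hr with compounds delivered in DMSO.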
# [18] = qHTS assay to identify small molecule antagonists of the sonic hedgehog signaling (Shh) pathway (AID 1259369; calls by dose curve; note: nearly all actives have a fitted effect of over 45% in size; note: potency is the fitted concentration of half-maximal effect)
# Method in brief: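 Screening used 3T3Gli1-Luc cells at 2,000 per well, compounds delivered in DMSO, and conditioned medium as agonist stimulus; plates incubated 24hr at 37 C and 5% CO2 before a 30min luciferase step.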
# [19] = qHTS assay to identify small molecule antagonists of the sonic hedgehog signaling (Shh) pathway - cell viability counter screen (AID 1259367); note: nearly all actives have a fitted effect of over 55% in size
# Method in brief: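 NIH/3T3-derived Gli1-Luc reporter cells, 2,000/well, plated 4 hr before compound addition, then stimulated with conditioned medium for 24 hr at 37C. Viability measured in the same wells by CellTiter-Fluor fluorescence, reagent added at 23 hr for 1 hr.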
# [20] = qHTS assay to identify small molecule phospholipidosis (PLD) inducers (AID 1259344; active = well fitted curve in the direction sought with a large enough effect; an effect the other way counts as inactive or inconclusive)
# Method in brief: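 HepG2 cells, 900/well, treated with compound plus LipidTOX Red for 24 h at 37 C; amiodarone positive and DMSO negative controls. Fixed with paraformaldehyde/Hoechst, then high-content imaging scored LipidTOX pit count and integrated intensity per well and per cell.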
# Chain of Androgen receptor (Homo sapiens) (P10275 whole entry, looked up): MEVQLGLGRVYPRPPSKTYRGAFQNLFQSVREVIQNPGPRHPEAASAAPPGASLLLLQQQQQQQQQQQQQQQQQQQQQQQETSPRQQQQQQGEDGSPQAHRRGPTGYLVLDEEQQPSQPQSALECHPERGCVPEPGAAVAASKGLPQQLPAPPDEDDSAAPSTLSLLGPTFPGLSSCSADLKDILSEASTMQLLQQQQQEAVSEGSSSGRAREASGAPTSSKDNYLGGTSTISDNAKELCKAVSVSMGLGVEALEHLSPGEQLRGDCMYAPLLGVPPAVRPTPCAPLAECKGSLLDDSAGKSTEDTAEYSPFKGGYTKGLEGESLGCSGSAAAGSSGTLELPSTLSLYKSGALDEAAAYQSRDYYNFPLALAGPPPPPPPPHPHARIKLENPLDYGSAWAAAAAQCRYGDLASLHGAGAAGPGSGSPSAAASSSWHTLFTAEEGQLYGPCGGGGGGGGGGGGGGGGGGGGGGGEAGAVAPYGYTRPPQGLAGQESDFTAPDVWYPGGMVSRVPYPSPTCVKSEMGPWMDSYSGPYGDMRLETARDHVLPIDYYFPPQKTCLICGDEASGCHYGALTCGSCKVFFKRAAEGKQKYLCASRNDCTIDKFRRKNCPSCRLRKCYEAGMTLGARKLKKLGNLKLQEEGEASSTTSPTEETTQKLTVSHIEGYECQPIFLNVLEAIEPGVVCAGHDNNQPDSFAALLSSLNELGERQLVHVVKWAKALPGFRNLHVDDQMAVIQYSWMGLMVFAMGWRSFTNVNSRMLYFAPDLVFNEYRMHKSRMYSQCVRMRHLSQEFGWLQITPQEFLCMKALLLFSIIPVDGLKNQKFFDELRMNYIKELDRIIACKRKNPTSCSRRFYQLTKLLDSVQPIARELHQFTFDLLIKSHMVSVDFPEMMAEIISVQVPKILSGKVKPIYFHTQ
# Chain of Estrogen receptor (Homo sapiens) (P03372 whole entry, looked up): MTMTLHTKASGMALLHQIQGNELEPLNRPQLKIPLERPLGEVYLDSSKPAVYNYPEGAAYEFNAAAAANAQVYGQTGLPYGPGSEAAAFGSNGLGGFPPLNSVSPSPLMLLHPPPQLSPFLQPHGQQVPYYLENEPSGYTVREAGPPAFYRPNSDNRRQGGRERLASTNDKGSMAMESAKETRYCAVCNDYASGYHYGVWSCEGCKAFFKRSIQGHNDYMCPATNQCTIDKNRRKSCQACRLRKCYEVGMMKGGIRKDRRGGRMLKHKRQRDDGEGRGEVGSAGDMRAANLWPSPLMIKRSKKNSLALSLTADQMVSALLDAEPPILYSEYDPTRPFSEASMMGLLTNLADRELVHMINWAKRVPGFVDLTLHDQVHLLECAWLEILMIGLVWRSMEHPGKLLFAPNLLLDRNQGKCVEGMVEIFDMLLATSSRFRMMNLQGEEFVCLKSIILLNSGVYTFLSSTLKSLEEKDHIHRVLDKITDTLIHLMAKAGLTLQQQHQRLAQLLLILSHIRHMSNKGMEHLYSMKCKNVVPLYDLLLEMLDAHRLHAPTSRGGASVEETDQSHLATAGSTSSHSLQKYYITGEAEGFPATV
SMILES,Potency [1],Potency [2],Potency [3],Potency [4],Potency [5],Potency [6],Potency [7],Potency [8],Potency [9],Potency [10],Potency [11],Potency [12],Potency [13],Potency [14],Potency [15],Potency [16],Potency [17],Potency [18],Potency [19],Potency [20]
C[As+](C)(C)CC(=O)[O-],inactive,inactive,inactive,inactive,inactive,inactive,inactive,inactive,inactive,inactive,inactive,inactive,inactive,inactive,inactive,inactive,inactive,inactive,–,–
O=C(NC(=O)c1c(F)cccc1F)Nc1cc(Cl)c(OC(F)(F)C(F)F)c(Cl)c1,inactive,inactive,inactive,inactive,inactive,inactive,inactive,inactive,inactive,inactive,inactive,inactive,inactive,inactive,inactive,inactive,inactive,–,inactive,–
COS(=O)(=O)c1ccc(C)cc1,inactive,inactive,inactive,inactive,inactive,inactive,inactive,inactive,inactive,inactive,inactive,inactive,inactive,inactive,inactive,inactive,inactive,–,–,–
Cc1cccc(OP(=O)(Oc2cccc(C)c2)Oc2cccc(C)c2)c1,inactive,inactive,inactive,inactive,inactive,inactive,inactive,inactive,inactive,inactive,inactive,inactive,–,inactive,inactive,–,inactive,–,inactive,–
CS(=O)(=O)c1ccc(C(=O)C2C(=O)CCCC2=O)c([N+](=O)[O-])c1,39.6 µM (active),44.4 µM (active),44.4 µM (active),inactive,25 µM (active),21.4 µM (active),44.4 µM (active),inactive,39.6 µM (active),inactive,inactive,–,inactive,inactive,inactive,inactive,inactive,–,–,inactive
CCCCCCCCCCBr,inactive,inactive,inactive,inactive,inactive,inactive,inactive,inactive,inactive,inactive,inactive,–,inactive,inactive,inactive,inactive,inactive,inactive,inactive,–
FC(Cl)(Cl)Cl,inactive,inactive,inactive,inactive,inactive,inactive,inactive,inactive,inactive,inactive,inactive,inactive,–,inactive,inactive,inactive,inactive,inactive,inactive,–
NC(=O)CCl,inactive,inactive,inactive,inactive,inactive,inactive,inactive,inactive,inactive,inactive,inactive,inactive,inactive,inactive,inactive,–,inactive,–,–,–
CCOCCOC(C)=O,inactive,inactive,inactive,inactive,inactive,inactive,inactive,inactive,inactive,inactive,inactive,–,inactive,inactive,inactive,inactive,inactive,–,inactive,inactive
c1ccc2c(c1)[nH]c1cnccc12,inactive,inactive,inactive,inactive,inactive,inactive,inactive,inactive,inactive,inactive,inactive,–,inactive,inactive,inactive,inactive,inactive,–,inactive,–
Nc1ccccc1C(=O)OC/C=C/c1ccccc1,inactive,inactive,inactive,inactive,24.6 µM (active),24.6 µM (active),inactive,inactive,inactive,inactive,inactive,–,inactive,–,inactive,inactive,–,–,–,–
Clc1ccc(C(c2ccc(Cl)cc2)C(Cl)(Cl)Cl)cc1,inactive,inactive,inactive,inactive,39.2 µM (active) and 43.6 µM (active),39.2 µM (active),inactive,inactive,–,inactive,inactive,–,–,inactive,inactive,48.9 µM (active) and inactive,inactive,–,inactive,inactive
O=C(CCCN1CCC2(CC1)C(=O)NCN2c1ccccc1)c1ccc(F)cc1,inactive,inactive,inactive,inactive,10.7 µM (active),16.9 µM (active),inactive,inactive,inactive,–,inactive,–,8.41 µM (active),inactive,–,–,inactive,2.11 µM (active),inactive,–
O=c1[nH]c2ccccc2n1CCCN1CCC(n2c(=O)[nH]c3cc(Cl)ccc32)CC1,inactive,21.3 µM (active),inactive,inactive,9.52 µM (active),9.52 µM (active),inactive,inactive,inactive,inactive,inactive,–,–,inactive,inactive,–,inactive,4.22 µM (active),–,inactive
